In PubChem BioAssay AID588473 (Sanford-Burnham Center for Chemical Genomics, 2011) one finds activation data, which are given here for 92 molecules.

The whole screen tested about 350,000 compounds, of which about 1,600 (0.46%) were called active. Shown is part of a subset that was picked to be rich in actives. A number with no mark means an inactive call.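 The calls were made as follows: active = activation of at least 50%, plus an integration ratio under a set limit after plate pattern correction; inactive = the rest.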

The assay deals with CRF-binding protein / CRF receptor 2 complex (human). Description: activators of CRF-R2 with CRF-BP – cell-based, HEK293, calcium dye fluorescence, uHTS, primary screen (AID 588473).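 Also: plate controls were neutral control wells without compound for no effect and CRF at EC100 for full effect.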 The following applies: calcium dye fluorescence (FLIPR), at 13.2 µM, hits give high values, percent of saturating CRF peptide response.
Turning to `Nc1c(C(=O)c2cccs2)sc2nsc(SCCN3CCCCC3)c12`, the activation was 147% (active). For `C[n+]1ccc(/C=C/c2c[nH]c3ccccc23)cc1`, the activation was 61.1% (active). For the molecule `COC1=C/C(=C/c2c(N)n3nc(CC(=O)N4CCOCC4)sc3nc2=O)C=CC1=O`, the activation is 9.37%. Turning to `O=C(Cc1ccc(Cl)cc1)NC(=S)Nc1ccccc1O`, the activation was 128% (active). For `O=C(CCCN=C1NS(=O)(=O)c2ccccc21)OCC(=O)c1ccc(F)c(F)c1`, the activation was 62% (active). `Cc1ccc(O)c(NC(=S)NC(=O)COc2ccc(Br)cc2)c1`: the activation is 195% (active). Turning to `N#C/C=C(/c1ccc(F)cc1)N1CCOCC1`, the activation was -1.81%. As to `OC(COCCC12CC3CC(CC(C3)C1)C2)CN1CCCCC1` (configuration not stated), the activation is 0.79%. As for `COc1cccc(C=CC(=O)C=CC=Cc2ccccc2)c1`, the activation is 3.04%. Consider `O=C1c2cccc3c([N+](=O)[O-])ccc(c23)C(=O)N1CC1CCCO1` (configuration not stated), for which the activation was 12.3%.

On to `O=c1c2cc(Br)ccc2nc(-c2cccc(Cl)c2)n1O`, for which the activation was 66.9% (active).

With `Cc1cc(=O)n2nc(N3CCCC(C(=O)NCc4ccc(Cl)cc4)C3)sc2n1` (configuration not stated), the activation is -0.87%.

Take `Cc1ccc(CNC(=O)c2ccc3c(c2)S(=O)(=O)c2ccccc2C3=O)cc1`: the activation is -0.74%. With `NS(=O)(=O)c1ccc(CNC(=S)NC(=O)c2ccco2)cc1` the figure was -6.68%; with `O=C1NC(Nc2nc3ccccc3s2)(C(F)(F)F)C(=O)N1C1CCCCC1` (configuration not stated), -0.92%; with `CCOc1ccc(NC(=O)c2ccc(CSc3nnnn3C)cc2)cc1`, 1.79%. With `O=S(=O)(Nc1ccc(-c2ccc(N3CCOCC3)nn2)cc1)c1cc(Cl)ccc1Cl`, the activation is 0.21%. With `CCC(C(=O)Nc1ccc(C(C)C)cc1)c1ccccc1` (configuration not stated), the activation was 84.3% (active). Consider `CC(C)NS(=O)(=O)c1ccc(NC(=O)C2CCCCC2)cc1`, for which the activation is 1.98%. In the case of `COc1ccc(-c2[nH]ncc2CN(C)Cc2cc(C)[nH]n2)c(F)c1`, the activation is -4.41%.

Consider `Cn1c(SCC(=O)N2CCCc3ccccc32)nc2ccccc2c1=O`, for which the activation is 3.16%. Turning to `CCN(CC)c1ccc2oc(=O)c(C)nc2c1`, the activation was 111% (active). On to `COc1cc(N=Cc2c(O)c3ccccc3oc2=O)c(OC)cc1Cl`, for which the activation was 66.4% (active). On to `Cc1ccc(C(=O)N/N=C/c2sc(=O)n(Cc3cccc(C(=O)O)c3)c2Cl)cc1`, for which the activation was 1.16%. The same measure for `Cc1cccn2c(=O)c(/C=C3\SC(=S)N(CC(C)C)C3=O)c(NCCCOC(C)C)nc12`: 83% (active); for `Cc1cccc(N(C)C(=O)CN2C(=O)COc3ccc(S(=O)(=O)N4CCCCCC4)cc32)c1`: 21.6%; for `CCOc1ccccc1NC(=S)NC(=O)CCc1ccccc1`: 0.36%. In the case of `Brc1ccc(C2=CC(c3ccco3)n3ncnc3N2)cc1` (configuration not stated), the activation was 274% (active). Consider `Cn1c(=O)c2c(nc(N3CCOCC3)n2CCNC2=NCCC2)n(C)c1=O`, for which the activation is -1.41%. `CC(=O)NC(CC(=O)Nc1nccs1)c1ccccc1` (configuration not stated): the activation is 2.22%. `COCCCNC(=O)C1CC(=O)N(CCc2ccccc2)C1` (configuration not stated): the activation was -1.35%. Turning to `CCOc1ccc2nc(N3CCCN(C(=O)Nc4ccccc4C)CC3)c(C#N)cc2c1`, the activation is 53.4% (active). Take `NS(=O)(=O)c1ccc(-c2ccc(/C=C3\SC(=O)NC3=O)o2)cc1`: the activation is -4.11%. Regarding `O=C(CCc1nc(-c2ccccc2)no1)Nc1cccc(C(=O)NC2CC2)c1`, the activation is -1.3%. `CCCCN1C[C@H](c2ccc(Br)cc2)[C@@H](CC(=O)Nc2ccc(Br)cc2)C1=O`: the activation is -0.04%. As for `O=C1/C(=C/c2ccc(F)cc2)SC(=S)N1NS(=O)(=O)c1ccccc1`, the activation is -2.42%.

Turning to `Cc1ccc(-n2c(C)cc(C(=O)CSc3nnc4ccccn34)c2C)cc1`, the activation is -0.98%. For `Cc1cccc(NC(=O)CN2C(=O)CNC2=O)c1`, the activation was -0.73%. `O=c1oc2ccccc2c(=O)c2ccccc12`: the activation is 0%. `CCCCN1C(N)=NC[C@@H]1CC1CCCCC1`: the activation is -0.4%. On to `C=CCn1c(=O)c2ccccc2n2c(SCC(=O)N3CCCc4ccccc43)nnc12`, for which the activation was 75.3% (active). As to `CCOc1ccc(C(=O)NC2CCN(C(=O)Nc3ccccc3OC)CC2)cc1`, the activation is 1.14%.

Regarding `Cc1ccc2oc(=O)ccc2c1`, the activation was -1.36%. Regarding `CCOc1ccccc1N1CN(Cc2ccccc2)CNC1=S`, the activation was -0.43%.

Regarding `Cc1ccc(Cl)cc1N1CCN(C(=O)c2cccc3c(=O)c(C)c(-c4ccccc4)oc23)CC1`, the activation was 63.6% (active). With `COc1ccc(CNC(=O)CN2CCC(n3nnc4cc(F)ccc43)CC2)cc1` the figure was 0.03%; with `COc1ccc(/C=C2/SC(=O)N(CCCCCC(=O)Nc3ccccc3C(=O)O)C2=S)cc1`, -2.58%; with `Cc1csc(=O)n1CC(=O)OCC(=O)N(CC(C)C)c1c(N)n(Cc2ccccc2)c(=O)[nH]c1=O`, -0.29%.

Take `Cc1cc(C(=O)COC(=O)C2CC2)c(C)n1-c1ccc(F)cc1`: the activation was -3.55%.

Consider `COC(=O)c1cc(C(=O)OCC(=O)Nc2cc(C)on2)cc([N+](=O)[O-])c1`, for which the activation was -3.69%. Take `CCCCNC(=O)C(C)N(CCN(C)C)C(=O)CCCN1C(=O)NC(c2ccc(Cl)cc2)C(C(=O)OCc2ccccc2)=C1C` (configuration not stated): the activation was -0.71%. Consider `CCOC(=O)/C(C#N)=C/c1ccc(N2CCCCC2)cc1`, for which the activation is 69.9% (active).

As for `CC(OC(=O)c1ccc(NC(=O)CC#N)cc1)C(=O)Nc1ccc(S(=O)(=O)N2CCCC2)cc1` (configuration not stated), the activation is -0.83%. Regarding `COC(=O)C1=C(C(=O)c2ccc(C)cc2)C(c2ccccc2)n2nnnc2N1` (configuration not stated), the activation is -0.02%. The same measure for `CN(CC(=O)Nc1ccccc1F)CC(=O)Nc1ccccc1Br`: -3.49%; for `CCCS(=O)(=O)N1CCC(C(=O)NCCc2ccc(OC)c(OC)c2)CC1`: -0.54%. Take `COCCCNC(=S)N(CCN(C)C)Cc1cc2cc3c(cc2[nH]c1=O)OCCO3`: the activation was 0.16%. For `Nc1cc(=O)n(Cc2ccccc2)c(=O)n1Cc1ccccc1`, the activation was -0.25%. On to `O=S(=O)(c1cccc(C(F)(F)F)c1)N1c2ccccc2-n2cccc2C1c1cccnc1` (configuration not stated), for which the activation is 138% (active). Take `Cc1ccc(-c2ccnc3[nH]n(-c4ccccc4)c(=O)c23)cc1`: the activation is 0.1%. In the case of `CC1=C(C(=O)OC2CCCCC2)C(c2cccnc2)n2ncnc2N1` (configuration not stated), the activation was -0.1%. For `CC(Nc1ccc([N+](=O)[O-])cc1[N+](=O)[O-])c1ccccc1` (configuration not stated), the activation was -3.71%.

Turning to `COc1cc(CCC(=O)OCC(=O)Nc2cccc(S(N)(=O)=O)c2)cc(OC)c1OC`, the activation was 1.86%. For `CC1(C)N=C(c2ccccn2)C(C)(C)N1O`, the activation was 2.11%.

In the case of `CCN1/C(=C\c2ccc3ccccc3[n+]2CC)Sc2cc(C)ccc21`, the activation is 200% (active). In the case of `Cc1cccc(NC(=O)CCN2CC(C)CC(C)C2)c1` (configuration not stated), the activation was -0.13%. Consider `CC1CC(NC(=O)/C(C#N)=C/c2ccc[nH]2)CC(C)(C)C1` (configuration not stated), for which the activation is 2.1%.

For the molecule `CC1(C)C2CCC13CS(=O)(=O)NC3C2` (configuration not stated), the activation is -2.27%. The same measure for `CSc1cccc(NC(=O)CN2C(=O)COc3ccc(S(=O)(=O)N4CCOCC4)cc32)c1`: -1.06%. For `Cc1noc(C)c1COc1ccc(C(=O)NCCOc2ccccc2)cc1`, the activation was 3.12%. Turning to `O=[N+]([O-])c1cc(S(=O)(=O)NCCc2ccccn2)ccc1Cl`, the activation was 1.07%.

As for `CCCCCCCC[n+]1cccc(C(=O)N2c3c(nc(N)[nH]c3=O)NC(C)C2C)c1` (configuration not stated), the activation was -1.35%.

Consider `O=C(NCCN1CCOCC1)C1CCN(S(=O)(=O)c2ccccc2)CC1`, for which the activation was -0.1%.

In the case of `COc1cccc(-c2nnc(NC(=O)c3ccc(S(=O)(=O)N(CC(C)C)CC(C)C)cc3)o2)c1`, the activation was 98.1% (active). In the case of `COc1ccc(C(=O)NC(=S)NNC(=O)CCc2ccccc2)cc1`, the activation is 68.5% (active). `O=C(NCCc1c[nH]c2ccccc12)C1CCN(Cc2ccc(Br)cc2)CC1`: the activation was 7.6%. For `CCN(CC)c1ccc(C(=O)N/N=C(\C)c2cccc(OC)c2)cc1`, the activation is 0.09%. Consider `CCSc1nc2c(c(=O)[nH]1)C(c1cccnc1)C(C(=O)OC(C)C)=C(C)N2` (configuration not stated), for which the activation was -11.6%. Turning to `CC(=O)OCC1(O)CC23CCC4c5ccoc5CCC4(C)C2CCC1C3` (configuration not stated), the activation is 4.09%.

For `CCN(CC)c1ccc(NC(=O)C2CCC(CNc3c(N4CCCC4)c(=O)c3=O)CC2)c(C)c1` (configuration not stated), the activation is -1.59%. For the molecule `Cc1ccc(NC(=O)C(C)c2cccc(C(=O)c3ccccc3)c2)cc1` (configuration not stated), the activation was -1.3%. The same measure for `CCN(Cc1ccncc1)C(=S)Nc1ccccc1C`: -0.24%; for `COCCCNC(=O)[C@H]1N2C(=O)c3ccccc3C2SC1(C)C` (some centres not stated): 53.6% (active).

`O=C(c1ccccc1)c1ccc(C(=O)N2CCN(c3ccccc3)CC2)cc1`: the activation is 0.4%. As for `CCN(CC)S(=O)(=O)c1ccc(Cl)c(C(=O)NC(C)C(c2cccs2)N2CCCC2)c1` (configuration not stated), the activation is 0.2%.

For `CCCN(CCC)c1ccc(C(O)c2nnc(-c3ccccc3)o2)cc1` (configuration not stated), the activation was -0.49%. For `COc1cccc(N2CC(NC(=O)c3ccc4ccccc4c3)CC2=O)c1` (configuration not stated), the activation is -0.96%. As to `CCCN(CCC)c1nc2c(C)cccn2c(=O)c1/C=C1/SC(=S)N(Cc2ccco2)C1=O`, the activation was 36.9%. As to `O=C(Nc1ccc2ccccc2c1)/C(=C\c1ccc2c(c1)OCO2)NC(=O)c1ccco1`, the activation was 1.15%. As for `Cc1cc2c(cc1C)[n+](C)cn2CC(O)COCC1CC=CCC1` (configuration not stated), the activation is 0.16%.

Regarding `CC1COc2ccccc2N1S(=O)(=O)c1ccccc1` (configuration not stated), the activation was 2.38%. Consider `COc1ccc(C)cc1NC(=O)CSc1nc(SC)ns1`, for which the activation is -0.91%.
